Test results from PubChem BioAssay AID2685 (National Center for Advancing Translational Sciences (NCATS), 2010).
Screen size: about 320,000 compounds; about 2,100 (0.66%) were called active. Inconclusive results (about 53%) are left out. Calls come from the whole dose curve; as a rule, active = well fitted inhibition curve with a large enough effect in the signal ratio, with a control signal flat (not every such curve was filed as active); inconclusive = small, poorly fitted or top-dose-only effect, or effect the other way, or a change in a side signal; inactive = flat fitted curve, though single readings scatter; the % refers to the signal ratio. Shown is part of a subset that was picked to be rich in actives.

experiment: qHTS Assay for Lipid Storage Modulators in Drosophila S3 Cells; conditions: BODIPY lipid droplet fluorescence, 18-24 h, cells fed with added oleic acid; cell number change: measured here: cell count max response; series mostly up to 46.1 µM; lipid storage change, negative = inhibition: at the top concentration;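 for cell number change: cells counted by Cell Tracker Red CMTPX staining in the red channel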; for lipid storage change, negative = inhibition: % is set by controls: 0 for no effect and ±100 for the full control effect
How it was run: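 Drosophila S3 cells loaded with oleic acid (400 uM, as added) and compounds at several concentrations; lipid droplets imaged by 488-nm laser-scanning cytometry, 500–530 nm intensity and object ratio to cell channel. Percent activity normalized to 20 uM Triacsin C.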
Potency is the fitted concentration of half-maximal effect.

| SMILES | lipid storage change, negative = inhibition | cell number change [%] | outcome | Potency |
| --- | --- | --- | --- | --- |
| CCOc1ccc(-n2c(=O)cc(N3CCN(c4ccc(F)cc4)CC3)[nH]c2=O)cc1 | 20.6% (inactive) | 10.6 |  |  |
| CCCN(CC(=O)Nc1ccccc1C)C(=O)c1ccc(N2CCCCC2)c([N+](=O)[O-])c1 |  | -25 | inactive |  |
| CC1(C)CC(=O)C=C(NCCc2ccccc2)C1 | 22.1% (inactive) | 5.18 |  |  |
| Cc1ccsc1C(=O)Nc1ccc(C(=O)O)cc1 |  |  | inactive |  |
| COC(=O)c1c(NC(=O)CC2Nc3ccccc3NC2=O)sc(C)c1C (stereo unspecified) | -27% (inactive) | 18.7 |  |  |
| Cc1noc(C)c1COc1ccc(C(=O)O)cc1 | 3.4% (inactive) | 4.42 |  |  |
| Cc1ccc(-c2nnc(SCC(=O)NC3CC3)o2)cc1 |  | 10.3 |  | 29.1 µM (active) |
| COc1ccccc1/C=C/C(=O)OCC(=O)c1cc(C)n(C)c1C |  | -22.1 |  | 1.3 µM (active) |
| COc1ccc(N=C2NC(=O)/C(=C/c3ccco3)S2)cc1 | -1.57% (inactive) | 15.8 |  |  |
| CC12COC3(C(=O)Nc4ccccc4F)CC1CCC32C (stereo unspecified) | 0.0813% (inactive) | -23.5 |  |  |
| CC(=O)Nc1ccc(S(=O)(=O)NNC(=O)C(=O)NNc2ccccn2)cc1 | -15.1% (inactive) | -5.03 |  |  |
| O=C(CN1CCN(S(=O)(=O)c2ccccc2)CC1)Nc1ccc(Cl)c([N+](=O)[O-])c1 | -3.05% (inactive) | 22 |  |  |
| Cc1ccc(CNC(=O)COC(=O)c2ccc(S(=O)(=O)NCc3ccco3)cc2)cc1 | 14.5% (inactive) | -0.995 |  |  |
| CCOC(=O)C1=C(C)NC(C)=C(C(=O)OCC)C1C(=O)OCC(=O)NC1(C#N)CCCCC1 | 18.2% [at 0.0737 µM] (inactive) |  |  |  |
| CCN(C(=O)c1ccccc1Cl)c1ccccc1 |  |  |  | 23.1 µM (active) |
| Cc1c(NC(=O)CSc2ccccc2C(=O)Nc2cccnc2)c(=O)n(-c2ccccc2)n1C | 0.352% (inactive) | 13.8 |  |  |
| CCCN(C(=O)c1ccc([N+](=O)[O-])c(C)c1)c1c(N)n(Cc2ccccc2)c(=O)[nH]c1=O | -11% (inactive) | -21.6 |  |  |
| Cn1nnnc1SCCNCc1cc(Cl)ccc1OCc1ccccc1 |  | 3.31 |  | 5.8 µM (active) |
| Cc1cc(SCC(=O)Nc2ncc(Cl)cc2Cl)nc2ccccc12 | -0.799% (inactive) | 19.1 |  |  |
| Cc1cc(S(=O)(=O)NCc2ccccc2)ccc1OCC(=O)NCc1ccccn1 |  | 6.72 |  | 5.17 µM (active) |
| COc1ccc(-c2csc3ncnc(N4CCN(S(=O)(=O)c5ccc(Cl)s5)CC4)c23)cc1 |  |  | inactive |  |
| CCOC(=O)N1CCC(NC(=O)c2ccc(CS(=O)(=O)c3ccccc3C)o2)CC1 | -11.9% (inactive) | -13.7 |  |  |
| CCCCn1c(=O)[nH]c(=O)c2c1nc(-c1cccc(OC)c1)n2C | -6.52% (inactive) | -6.05 |  |  |

| SMILES | lipid storage change, negative = inhibition | cell number change [%] | outcome | Potency |
| --- | --- | --- | --- | --- |
| CCN1C(=O)[C@@H]2C(C(=O)c3cnccn3)=NN[C@@H]2C1=O |  | 10.4 | inactive |  |
| O=C(Cc1ccccc1)NCC(=O)OCC(=O)c1cccc([N+](=O)[O-])c1 | -0.459% (inactive) | 9.41 |  |  |
| COc1ccc2nc(N3CCN(C(=O)c4ccc([N+](=O)[O-])o4)CC3)sc2c1 |  |  |  | 4.61 µM (active) |
| O=C1Nc2c(c(=O)[nH]c(=O)n2-c2ccccc2)C(C(F)(F)F)(C(F)(F)F)N1 |  | -18.7 |  | 25.9 µM (active) |
| COc1ccc(S(=O)(=O)N2CCCCC2)cc1NC(=O)CSc1nccn1C | -17.8% (inactive) | -6.22 |  |  |
| O=[N+]([O-])c1ccc(N2CCN(S(=O)(=O)Cc3ccccc3)CC2)cc1N1CCOCC1 |  |  | inactive |  |
| CCOc1ccc(NC(=S)NC(=O)C2CCCC2)cc1 | -6.34% (inactive) |  |  |  |
| CCOC(=O)c1cnc2c(C)c(-c3ccccc3)[nH]n2c1=O | -2.41% (inactive) | 6.05 |  |  |
| CC(C)(C)c1ccc(/C=C/C(=O)O)s1 | -12.3% (inactive) | 0.873 |  |  |
| O=C(Nc1ccccc1C(=O)NCCCN1CCOCC1)c1ccc(F)cc1F | 0.737% (inactive) | 3.6 |  |  |
| O=C(CSc1nnc(-c2ccncc2)n1-c1ccccc1)Nc1ccc(C(=O)O)cc1 | 2.17% (inactive) | 4.34 |  |  |
| CCOC(=O)C1CCCN(CCC(=O)Nc2ccc(Br)c(C)c2)C1 (stereo unspecified) |  | 4.56 |  | 18.4 µM (active) |
| CC(=O)N1CCN(S(=O)(=O)c2cccc(C(=O)OCc3cccc(F)c3)c2)CC1 |  | -11.8 |  | 6.51 µM (active) |
| CC1CCN(Cc2cc(=O)oc3ccc4ccccc4c23)CC1 |  | 16.9 | inactive |  |
| CCOC(=O)c1c(-n2cccc2)sc2c1CCCC2=O | -18.3% (inactive) | -2.93 |  |  |
| C=CCn1c(C)c(C(C)=O)c(N2CCCC2)nc1=S | 0.966% (inactive) | 0.195 |  |  |
| COCCCNC(=O)CS(=O)Cc1nc(-c2ccccc2C)oc1C (stereo unspecified) | 5.85% (inactive) | -1.92 |  |  |
| COC(=O)C1=C(C)N(C(C)C)C(=O)C1(NC(=O)C1CCCCC1)C(F)(F)F (stereo unspecified) |  | 24.5 |  | 25.9 µM (active) |
| CC(=O)Nc1ccc(OCC(O)Cn2c3ccccc3c3ccccc32)c(C)c1 (stereo unspecified) | -3.13% (inactive) | -16.4 |  |  |
| O=C(N/N=C/c1c[nH]c2ccccc12)c1ccn(Cc2ccc(Cl)cc2Cl)n1 | -4% (inactive) | -11.1 |  |  |
| c1ccc2c(c1)nnn2CNc1nccs1 | 11.7% (inactive) | -2.46 |  |  |
| Cc1ccc(S(=O)(=O)NCc2ccccc2)cc1C(=O)N(C)CC(=O)Nc1c(Cl)cccc1Cl |  |  | inactive |  |
| Cc1ccc2nc3c(cc(C(=O)NCc4ccco4)c(=N)n3Cc3ccco3)c(=O)n2c1 | -7.54% (inactive) | -5.34 |  |  |

| SMILES | lipid storage change, negative = inhibition | cell number change [%] | outcome | Potency |
| --- | --- | --- | --- | --- |
| O=c1[nH]c(/C=C/c2cccc3ccccc23)nc2ccccc12 | -10.1% (inactive) | 1.01 |  |  |
| C=CCOc1ccccc1CNc1ccc2c(c1)OCCO2 | 2.79% (inactive) | -4.69 |  |  |
| CC(=O)Nc1ccc2c(c1)nc(CCN1CCN(c3ccccn3)CC1)n2C | 25.6% (inactive) | -2.13 |  |  |
| CCN(CC)CCCNC(=S)N(Cc1cccnc1)Cc1cc2cc(C)ccc2[nH]c1=O | 11.3% (inactive) | 5.5 |  |  |
| CC1CCCCN1Cc1c(O)ccc2c(=O)c(-c3ccc(Cl)cc3Cl)coc12 (stereo unspecified) | 0.45% (inactive) | -3.44 |  |  |
| CC(=O)N1CCN(c2ccccc2NC(=O)COc2cc(C)cc(C)c2)CC1 | -100% (inactive) | 13.5 |  |  |
| COCCCN1C(=O)C(O)=C(C(=O)c2ccco2)C1c1ccccc1 (stereo unspecified) |  | -2.26 |  | 3.66 µM (active) |
| C/C(=N\Nc1nccnc1Cl)c1ccc([N+](=O)[O-])cc1 |  | -11.4 | inactive |  |
| CC(C)(O)CC[C@@H](O)[C@](C)(O)[C@H]1CC[C@@]2(O)C3=CC(=O)[C@@H]4C[C@@H](O)[C@@H](O)C[C@]4(C)C3CC[C@]12C (stereo partly specified) | -9.22% (inactive) | -13.6 |  |  |
| COCCCNc1nc(-c2ccc(Cl)cc2)nc2ccccc12 |  |  | inactive |  |
| Cc1ccc(SC(C)C(=O)Nc2c(C)n(C)n(-c3ccccc3)c2=O)cc1 (stereo unspecified) |  |  | inactive |  |
| Cc1ccc(N(C)S(=O)(=O)c2c[nH]c3ccc([N+](=O)[O-])cc23)cc1 |  | 2.95 | inactive |  |
| CC(=O)OCCn1c(C)[n+](CCOC(C)=O)c2cc(Cl)c(Cl)cc21 | 3.84% (inactive) | 13.2 |  |  |
| Cc1[nH]c(C)c(S(=O)(=O)N(Cc2ccccc2)C(C)(C)C)c1C(=O)N1CCCC1 | -19% (inactive) | -27.6 |  |  |
| C=CCN(C(=O)c1csnn1)C(C(=O)NC1CCCC1)c1c(F)cccc1Cl (stereo unspecified) |  | 0.427 |  | 9.2 µM (active) |
| CCOC(=O)/C(=N/Nc1ccc(OC)cc1)N1CCCc2ccccc21 |  | -4.8 | inactive |  |
| Cc1c(N=Cc2cccnc2)c(=O)n(-c2ccccc2)n1C | 1.15% (inactive) | 7.08 |  |  |
| COc1ccc([C@@H]2[C@@H]3C(=O)N(C(C)(C)C)C(=O)[C@@H]3[C@]3(Cc4ccc(Cl)cc4)C(=O)N(c4ccc(OC)cc4)C(=O)N23)cc1 | 11.9% (inactive) | 16 |  |  |
| CC(=O)N1CC(C)Sc2ccc(S(=O)(=O)NCc3ccc(Cl)cc3)cc21 (stereo unspecified) | 20.2% (inactive) | 17.6 |  |  |
| COc1cccc(N2C(=O)C3CCCN3C2c2cccs2)c1 (stereo unspecified) | -10.3% (inactive) |  |  |  |
| CCOc1ccc(NC(N)=O)cc1 | 11.6% (inactive) | 1.62 |  |  |
| O=C1C=C(N2CCOCC2)c2ccccc2C1=O |  | -6.93 |  | 4.11 µM (active) |
| Cc1cccc2nc(CSc3nc4ccccc4[nH]3)cn12 | -6.23% (inactive) |  |  |  |

| SMILES | lipid storage change, negative = inhibition | cell number change [%] | outcome | Potency |
| --- | --- | --- | --- | --- |
| CC(=O)c1cccc(NC(=O)/C=C/c2ccc([N+](=O)[O-])s2)c1 | -0.322% (inactive) | -6.6 |  |  |
| COc1cccc(N2CCN(C(=O)CN3C(=O)NC4(CCCC4)C3=O)CC2)c1 | -5.21% (inactive) |  |  |  |
| c1ccc(CN2CCOCCOCCOCC2)cc1 | -1.95% (inactive) | -1.02 |  |  |
| COc1cccc(-c2cc(C(=O)N/N=C/c3ccco3)c3ccccc3n2)c1 | -13.5% (inactive) |  |  |  |
| COc1ccc(NC(=O)c2cccc([N+](=O)[O-])c2)cc1 |  | 0.213 | inactive |  |
| O=C(NC1CCCCC1)C(c1ccc(F)cc1)N(Cc1ccco1)C(=O)CN1C(=O)c2ccccc2S1(=O)=O (stereo unspecified) | -10.1% (inactive) | 11.1 |  |  |
| COc1ccc(-c2csc(NC(=O)c3cccc(N4C(=O)CCC4=O)c3)n2)cc1OC | -8.17% (inactive) | 19.9 |  |  |
| COc1cccc(NC(=O)C2CC(=O)n3cnnc3S2)c1 (stereo unspecified) | -20.3% (inactive) | -29 |  |  |
| CCn1c(CSCc2ccc(F)cc2)nnc1SCC(=O)NCc1ccccc1 |  |  | inactive |  |
| CCc1nnc(NC(=O)CSc2nc3ccccc3o2)s1 |  |  | inactive |  |
| CCOC(=O)COc1ccc(S(=O)(=O)NCc2ccncc2)cc1 | -23.8% (inactive) |  |  |  |
| Cc1cc(S(=O)(=O)NCC(C)C)ccc1OCC(=O)NCc1ccco1 | 5.71% (inactive) | 21.6 |  |  |
| COC(=O)C1=CN(c2cccc(C)c2)C=C(C(=O)OC)C1c1cc(OC)c(O)c([N+](=O)[O-])c1 |  | -3.94 |  | 25.9 µM (active) |
| CCn1cc(CN2CCC(Oc3ccc(C(=O)N4CCCCC4)cc3)CC2)cn1 | -6.41% (inactive) |  |  |  |
| NC(=O)C1=C[C@@H](C2CCCCC2)C[C@@H](OCCCCO)O1 | 5.82% (inactive) | 1.59 |  |  |
| O=C1CN(C(=O)COC(=O)Cc2ccsc2)c2ccccc2N1 | 3.29% (inactive) | 4.09 |  |  |
| Cc1cc(NS(=O)(=O)c2ccc3c(c2)OCCO3)no1 | 5.36% (inactive) | 5.55 |  |  |
| CCOC(=O)c1sc(NC(=O)c2ccoc2C)c(C(N)=O)c1C |  | -15.9 |  | 0.731 µM (active) |
| COC(=O)c1ccc(Cl)c(NC(=O)CN2CCOCC2)c1 |  | -12.2 | inactive |  |
| COC(=O)[C@@H](NC(=O)NCc1ccccc1F)C(C)C |  | -6.12 |  | 25.9 µM (active) |
| Cc1ccc(S(=O)(=O)C2(C(=O)N3CCN(c4ccccc4F)CC3)CC2)cc1 |  | -5.26 |  | 0.731 µM (active) |
| CCOC(=O)C1(CCOC)CCN(Cc2ccc(C3CCCCO3)s2)CC1 (stereo unspecified) | -17.6% (inactive) | -8.03 |  |  |
| Cc1cc(C(=O)CCl)c(C)n1CCc1ccc(F)cc1 | -0.0782% (inactive) | -8.52 |  |  |
